Bioassay records from PubChem.
This is a sample that favours compounds with a hit; in the whole collection about 7.5% have one here.
Rab9 prom act = qHTS Assay for Rab9 Promoter Activators. Huh7 Rab9 promoter-luciferase reporter, luminescence, 24 h. Potency, µM (series often up to 9.22 µM), without a hit: at the highest dose activation, negative = inhibition, hits mostly activators. 2.8% of 320,000 active. AID 485297, 2010; further: % of control where 0% means no effect; nearly all actives have a fitted effect of over 60% in size
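Promoter activation is measured as luciferase luminescence in Huh7 cells stably transfected with a Rab9 promoter–luciferase construct, following 24 h compound exposure at 37 °C and 10 min reagent incubation at ambient temperature.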
FLuc modulator = qHTS profiling assay for firefly luciferase inhibitor/activator using purifed enzyme and Km concentrations of substrates (counterscreen for miR-21 project); Potency, µM (doses to about 57.5 µM), for inactives: at the highest dose activity change, negative = inhibition, most hits filed as inhibitors; Luciferin 4-monooxygenase (Photinus pyralis), P08659; purified FLuc, Km substrates, luminescence inhibition; 6.9% of 360,000 active;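 further: plate controls were vehicle for no effect and reference inhibitor for full effect; nearly all actives have a fitted effect of over 55% in size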
Target sequence (P08659 whole entry, looked up): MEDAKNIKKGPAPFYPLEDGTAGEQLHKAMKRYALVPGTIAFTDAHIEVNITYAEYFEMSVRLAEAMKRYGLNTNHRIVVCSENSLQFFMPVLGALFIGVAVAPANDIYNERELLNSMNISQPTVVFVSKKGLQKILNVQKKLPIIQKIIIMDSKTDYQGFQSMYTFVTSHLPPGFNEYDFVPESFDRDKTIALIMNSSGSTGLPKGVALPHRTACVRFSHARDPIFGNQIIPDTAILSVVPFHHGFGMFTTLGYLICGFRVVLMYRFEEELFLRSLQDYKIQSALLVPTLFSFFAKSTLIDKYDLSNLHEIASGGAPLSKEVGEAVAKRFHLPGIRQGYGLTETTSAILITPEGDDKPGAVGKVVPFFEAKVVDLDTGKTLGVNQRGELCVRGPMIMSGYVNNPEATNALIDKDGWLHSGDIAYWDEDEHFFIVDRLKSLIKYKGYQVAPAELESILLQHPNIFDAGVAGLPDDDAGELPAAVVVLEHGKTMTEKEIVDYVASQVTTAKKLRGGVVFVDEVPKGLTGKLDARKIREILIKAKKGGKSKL
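Biochemical qHTS of compounds, final roughly 60 µM downward over six points, against 10 nM purified firefly luciferase using Km concentrations of substrates (10 uM D-luciferin, 10 uM ATP) in Tris acetate pH 7.5 buffer; luminescence output.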
ELG1 genotox = qHTS screen for small molecules that induce genotoxicity in human embryonic kidney (HEK293T) cells expressing luciferase-tagged ELG1. HEK293T ELG1-luciferase reporter, luminescence, 16 h. Potency, µM (doses to about 46 µM), inactives show at the highest dose activity change, positive = activation, actives largely listed as activators. 1.3% of 330,000 active; further: % of control where 0% means no effect; nearly all actives have a fitted effect of over 60% in size
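Reporter readout depends on ELG1 protein level, which increases with genetic stress. After 16 hr compound exposure at 37 °C, luciferase activity was quantified using ONE-Glo.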
SMN2 splice up = qHTS Assay for Enhancers of SMN2 Splice Variant Expression; HEK293 SMN2-luciferase splicing reporter, luminescence, 30-36 h; Potency, µM (doses to about 46.1 µM), without a hit: top-dose activity change, positive = activation, hits mostly activators; 2.8% of 210,000 active; further: % of control where 0% means no effect; nearly all actives have a fitted effect of over 55% in size
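HEK293 cells carry an SMN2 minigene-luciferase reporter in which exon 7 inclusion puts luciferase in frame. Cells were seeded at 2000 cells/well, attached for 10-12 hours, then exposed to compounds for 30-36 hours at 37C before ONE-Glo luminescence.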
NPC1 prom act = qHTS Assay for NPC1 Promoter Activators. AID 485313, 2010. Potency, µM (series often up to 9.22 µM), for inactives: at the highest dose activation, most hits filed as activators. Huh7 NPC1 promoter luciferase reporter, 24 h. 2.4% of 320,000 active; further: % of control where 0% means no effect; nearly all actives have a fitted effect of over 60% in size
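Quantitative HTS used a cell-based reporter: Huh7 cells stably bearing the NPC1 promoter upstream of luciferase were treated with compounds for 24 h, and promoter activation was read as luminescence.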
An asterisk follows results filed as active; ? = inconclusive; . = not tested or not shown; [ ] = another dose, or the depositor's remark. The call rests on the fitted dose curve; in most records, active means well fitted curve in the direction sought with a large enough effect; inconclusive means small, poorly fitted or top-dose-only effect, or another doubt; inactive means no such curve, though single readings can be large; an effect the other way counts as inactive or inconclusive. Potency means the concentration at half of the fitted maximal effect.

SMILES	Rab9 prom act	FLuc modulator	ELG1 genotox	SMN2 splice up	NPC1 prom act
CCS(=O)(=O)c1ccccc1C(=O)Nc1ccc(-c2nc3ccccc3s2)cc1	.	9.5µM*	.	.	.
Oc1ccc(-c2nccc(-c3ccc(Br)cc3)n2)cc1	0%[1.84 µM]	?	11%	.	-7%
COc1ccc(CCc2nnc(CCC(=O)NCc3cc(C(C)C)no3)o2)cc1	?	17µM*	?	?	27%
Cc1cc(C)c(-n2c(SCc3nc4ccccc4s3)n[nH]c2=O)c(C)c1	-1%	3%	-4%	.	-8%
O=C(c1ccccc1)N1CCN(CC(O)COc2cccc3ccccc23)CC1 (stereo not given)	4%	1%	0%	.	3%
CC1=NOC(=O)/C1=C\c1ccc(-c2ccc(Cl)c(C(=O)O)c2)o1	2%	19µM*	-2%	-2%	1%
CC(C)[C@@H](N)C(=O)N/N=C/c1ccc2ncccc2c1	-1%	?	-1%	.	2%
Fc1ccc(Nc2ccc(-c3ccc(F)cc3)nn2)cc1	3.2µM*	5.4µM*	12%	.	?
Cc1ccc(CNC(=O)CSc2ccsc2[N+](=O)[O-])cc1	1.4µM*	?	?	?	?
Cc1ccc(-c2cnn(-c3cccc([N+](=O)[O-])c3)c2N)cc1	3.2µM*	12µM*	?	29%	2.2µM*
Cc1cc(C)cc(NC(=O)NC(C)C2CCCO2)c1 (stereo not given)	-1%	?	0%	.	-1%
COC(=O)c1ccc(C(NC(=O)OCc2ccccc2)/C(=C/[C@@H](C)C(=O)Nc2ccc(OC)cc2)c2cccnc2)cc1 (stereo not given in full)	.	.	.	3%	.
Cc1nc(-c2ccccn2)sc1C(=O)Nc1ccc(F)cc1	15%	-20%	1%	13%	20%
C/C(=N\NC(=O)c1ccncc1)c1cccs1	7%	-18%	?	.	18%
O=C(COC(=O)Cc1ccc(Cl)cc1)NC1CCCC1	-1%	5%	1%	.	-8%
O=C(Nc1nc2ccc(Cl)cc2s1)c1cc(=O)c2ccccc2o1	.	?	.	14%	.
CCN1CCN(CCC(=O)Nc2ccccc2OC)CC1	1%	1%	2%	-8%	-1%
CCN(CC)c1ccc(NC(=O)COC(=O)c2cccs2)cc1	2%	12µM*	-1%	-3%	-1%
CCOCCCn1c(SCC(=O)Nc2ccccc2)nc2ccccc2c1=O	0%	-3%	-4%	.	-3%
Cc1cccc2nc(-c3cccc(NS(=O)(=O)c4ccccc4)c3)cn12	.	?	.	1%	.
CCOc1nc2ccccc2nc1C	0%	-2%	3%	32%	18%
Cc1cc(C)c2nc(-n3nc(C)cc3N)cc(C)c2c1	?	1.2µM*	?	11µM*	13%
N=c1oc2ccccc2cc1C(=O)Nc1ccccc1	1.3µM*	0.76µM*	0.82µM*	.	0.5µM*
CN(C)c1ccc(N=Nc2ccc(S(N)(=O)=O)cc2)cc1	2.8µM*	2.7µM*	21µM*	.	1µM*
O/N=C1\CC/C(=N\O)c2nn(-c3ccccc3Cl)nc21	-2%	3%	-4%	-9%	-4%
SMILES	Rab9 prom act	FLuc modulator	ELG1 genotox	SMN2 splice up	NPC1 prom act
COc1ccc(-c2nc3ccccc3o2)cc1OC	22%	11µM*	?	.	?
O=C(Nc1ccc(F)cc1F)NC1CC1	2%	0%	-2%	-1%	0%
COC(=O)c1ccc(-c2cc(C(=O)O)c3cc4c(cc3n2)OCCO4)cc1	-1%	4.8µM*	?	7%	3%
C(=C\c1ccccc1)/C=N/Nc1nc2ccccc2s1	1.3µM*	2.4µM*	?	14µM*	1.6µM*
O=C(/C=C/c1cccc([N+](=O)[O-])c1)Nc1cccc(NC(=O)c2cccs2)c1	8%	?	-10%	10%	-1%
O=C(/C=C/c1ccco1)NC(=S)Nc1ccccc1	?	27µM*	10%	.	28%
COc1ccccc1OCC(=O)Nc1ccc(-c2nnc(-c3ccco3)o2)cc1	21%	1%	4%	5.6µM*	10%
c1ccc(Nc2ccnc(Nc3ccccc3)n2)cc1	?	1.9µM*	?	.	2.5µM*
CSc1nsc2nc(=O)c(/C=C3\C(C)=Nc4ccccc43)c(N)n12	22%	15µM*	-5%	7%	9%
N#Cc1ccsc1NC(=O)COC(=O)c1cc(Br)ccc1O	?	9.5µM*	15%	.	16%
Cc1cc2c(cc1C)CN(c1ccccc1)C2	1µM*	0.67µM*	2.3µM*	.	1.1µM*
Cc1ccc(CNC(=O)Cn2ncn3cccc3c2=O)cc1	2.5µM*	13µM*	?	.	?
CN(CC(=O)Nc1ccc(Cl)cc1)C(=O)CCC1CCCC1	0%	2%	2%	.	2%
O=C(Cc1ccc(-c2ccccc2)cc1)Nc1ccccc1	16%	-1%	?	.	3%
CCN(CC)c1sc(S(=O)(=O)c2ccccc2)nc1S(=O)(=O)c1ccc(C)cc1	.	-2%	.	4%	.
CCN1/C(=C/C(=O)c2ccco2)Sc2ccccc21	?	24µM*	0%	14%	4%
Cc1cccc(CSc2nc3c(cc2C#N)CCC3)c1	2%	-2%	13%	25%	0%
O=C(COC(=O)CCCSc1nc2ccccc2[nH]1)Nc1ccc(Cl)cc1	-6%	19µM*	2%	9%	-5%
COC(=O)C/C=N/N=C1/NC(=O)/C(=C/C(=O)O)S1	-6%	3%	-1%	.	-1%
CC(C)(C)c1ccc(/C=C/C(=O)N2CCc3ccccc3C2)cc1	-8%	?	4%	-1%	-1%
Cc1ccc(C(=O)OCC(=O)N2CCCCCC2)c(O)c1	2.8µM*	12µM*	13%	.	?
CCOC(=O)C1(CCCc2ccccc2)CCN(C(=O)c2cnn(CC)c2)CC1	0%	-1%	2%	.	-5%
Cc1ccccc1CC(=O)Nc1ccc2c(C)cc(=O)oc2c1	-1%	-1%	3%	.	-2%
CC(=O)Nc1ccc(NC(=O)c2ccc(NC(=O)c3ccccc3)cc2)cc1	-1%	1%	6%	.	2%
